Our source for the outcome and AC50 values is PubChem BioAssay (EPA / NIEHS).

Records with an inconclusive call do not appear. Calls of active or inactive are those of the source. The calls were made as follows, unless noted: active = hit-call score of the fitted dose curve at least 0.9, where 1 is the maximum; inactive = score below 0.9.

Test [1] deals with Hepatocyte nuclear factor 4-alpha (Homo sapiens) (UniProt P41235). Nature of the test: ATG_HNF4a_TRANS: Attagene TRANS-FACTORIAL HepG2 Assay for human Hepatocyte Nuclear Factor 4 alpha (HNF4a) (AID 2282982; active = hit-call score of the fitted dose curve at least 0.9, where 1 is the maximum). The note with it: HepG2 HNF4a transactivation reporter, mRNA readout. In outline:
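Activity of an exogenous HNF4a–Gal4 fusion scored as induced GAL4-UAS reporter transcripts after 24 h chemical exposure of transfected human HepG2 cells. Read-out via RT-PCR with 6-FAM labelling and capillary electrophoresis; rise over DMSO baseline.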

The nature of test [2]: ATG_M_06_TRANS: Attagene TRANS-FACTORIAL HepG2 Assay for M06 Transcription Factor (Internal Marker) (AID 2282983; active = hit-call score of the fitted dose curve at least 0.9, where 1 is the maximum). The note with it: HepG2 Attagene TRANS M06 internal marker reporter. In a few lines: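 In this multiplexed HepG2 system, compounds are incubated 24 h with cells carrying GAL4-UAS reporter units. Reporter RNA is amplified and resolved by capillary electrophoresis, and induction is scored against DMSO.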

Test [3] is described as follows: ATG_M_32_TRANS: Attagene TRANS-FACTORIAL HepG2 Assay for M32 Transcription Factor (Internal Marker) (AID 2282984; active = hit-call score of the fitted dose curve at least 0.9, where 1 is the maximum;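 also: transcript level of a background control reporter unit measured by RT-PCR and capillary electrophoresis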). Particulars: HepG2 Attagene TRANS M32 internal marker reporter. In a few lines: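 Internal background reporter in transfected HepG2: after 24 h chemical exposure, RNA reverse-transcribed, reporter cDNA amplified, fluorescently labelled and HpaI-cut, then sized by capillary electrophoresis. Gain of signal fitted against DMSO control.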

Test [4] has as its target Nuclear receptor subfamily 4 group A member 2 (Homo sapiens) (UniProt P43354). As to the kind of experiment: ATG_NURR1_TRANS: Attagene TRANS-FACTORIAL HepG2 Assay for human Nuclear Receptor Related Protein 1 (NURR1) (AID 2282985; active = hit-call score of the fitted dose curve at least 0.9, where 1 is the maximum). Particulars: HepG2 Attagene TRANS reporter, mRNA readout. In a few lines: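 Reporter transcript induction, measured by RT-PCR with fluorescent labelling, HpaI digestion and capillary electrophoresis, after 24 hr dosing of human HepG2 cells transiently expressing an exogenous NR-Gal4 fusion with GAL4-UAS-driven reporters; DMSO as baseline.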

Test [5] concerns the target Transcriptional activator Myb (Homo sapiens) (UniProt P10242). Nature of the test: ATG_Myb_CIS: Attagene CIS-FACTORIAL HepG2 Assay for human Myeloblastosis (Myb) Proto-Oncogene Transcription Factor (AID 2282986). Particulars: HepG2 Attagene CIS-FACTORIAL Myb reporter transcription; actives raise or lower the signal. In outline:
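Reporter mRNA is quantified by RT-PCR and capillary electrophoresis 24 h after dosing HepG2 cells transfected with cis-regulated reporter units, which track endogenous transcription factor activity. Gain and loss of signal are fitted versus DMSO baseline.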

Test [6] has as its target Nuclear respiratory factor 1 (Homo sapiens) (UniProt Q16656). Nature of the test: ATG_NRF1_CIS: Attagene CIS-FACTORIAL HepG2 Assay for human Nuclear Respiratory Factor 1 (NRF1) Orphan Gene (AID 2282987). Particulars: HepG2 NRF1 cis-element reporter, Attagene multiplex; actives raise or lower the signal. In a few lines: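 Endogenous NRF1-driven reporter transcription in transfected HepG2 cells after 24 h treatment. Readout: RT-PCR products, 6-FAM labelled and resolved by capillary electrophoresis; changes fitted both directions relative to DMSO.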

Test [7] can be described thus: ATG_NFI_CIS: Attagene CIS-FACTORIAL HepG2 Assay for human Nuclear Factor I (NFI) (AID 2282989). The note with it: HepG2 cis-regulatory reporter, NFI response element transcription; actives raise or lower the signal. In a few lines: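 After transient transfection of HepG2 with cis-promoter reporter constructs and 24 h dosing, RNA is reverse-transcribed, amplified, 6-FAM end-labelled and HpaI-digested before capillary analysis. Bidirectional curve fitting against DMSO.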

The target of test [8] is Myc proto-oncogene protein (Homo sapiens) (UniProt P01106). As to the kind of experiment: ATG_Myc_CIS: Attagene CIS-FACTORIAL HepG2 Assay for human Myelocytomatosis (Myc) Proto-Oncogene Transcription Factor (AID 2282990). The note with it: HepG2, Attagene cis-reporter transcription factor activity; actives raise or lower the signal. In a few lines:
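HepG2, transient MRTU transfection (cis promoters, endogenous TFs); 24 h dosing; TriZol RNA → oligo(dT) RT → PCR → 6-FAM primer extension → HpaI cut → CE. Bidirectional fit vs DMSO.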

Test [9] can be described thus: ATG_NRF2_ARE_CIS: Attagene CIS-FACTORIAL HepG2 Assay for human Nuclear Factor Erythroid 2 Related Factor 2 (NFR2) response to Antioxidant Response Elements (ARE) (AID 2282992). The note with it: HepG2 Attagene ARE/NRF2 reporter, transcription factor activity; actives raise or lower the signal. In outline: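 Using transiently transfected HepG2 cells exposed for 24 h, reporter mRNA levels were determined by RT-PCR with fluorescent primer extension and capillary electrophoresis, analysed for gain or loss of signal against DMSO.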

Test [10] can be described thus: ATG_Oct_MLP_CIS: Attagene CIS-FACTORIAL HepG2 Assay for human Octamer-Binding Transcription Factor (Oct) (AID 2282993). Particulars: HepG2 Attagene cis-factorial Oct reporter, mRNA; actives raise or lower the signal. In a few lines: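 Cells of the HepG2 line express promoter-controlled reporter sequences whose mRNA levels, after 24 h treatment, are measured by RT-PCR and capillary electrophoresis. Increases and decreases are scored relative to DMSO.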

Test [11] has as its target Bile acid receptor (Homo sapiens) (UniProt Q96RI1). As to the kind of experiment: ATG_FXR_TRANS: Attagene TRANS-FACTORIAL HepG2 Assay for Farnesoid X Receptor (FXR) (AID 2282979; active = hit-call score of the fitted dose curve at least 0.9, where 1 is the maximum;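 also: hits raise reporter mRNA above DMSO so AC50 marks FXR activation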). Particulars: HepG2 Attagene TRANS FXR-GAL4 reporter transcription. In outline: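 HepG2 cells transiently transfected with reporter constructs in which a chimeric FXR-GAL4 protein drives a GAL4-UAS reporter; 24 h compound exposure. Reporter mRNA measured by RT-PCR, FAM labelling, HpaI digestion and capillary electrophoresis; gain-of-signal versus DMSO.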

A short description of test [12]: ATG_NF_kB_CIS: Attagene CIS-FACTORIAL HepG2 Assay for human Nuclear Factor Kappa B (NF-kB) (AID 2282991). Particulars: HepG2 Attagene cis-factorial NF-kB reporter mRNA; actives raise or lower the signal. In outline: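 Readout is reporter transcript level, gain or loss versus DMSO, measured 24 h post-dose via RT-PCR, fluorescent labelling and capillary electrophoresis. Human HepG2 liver cells carried transiently transfected CIS reporter constructs reflecting endogenous factors.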

In test [13] the target is Cellular tumor antigen p53 (Homo sapiens) (UniProt P04637). Nature of the test: ATG_p53_CIS: Attagene CIS-FACTORIAL HepG2 Assay for human p53 Transcription Factor (AID 2282994). Particulars: HepG2 p53 cis-element reporter, Attagene mRNA; actives raise or lower the signal. In a few lines:
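In HepG2 cells, reporter transcription units under cis-regulatory promoters were transiently introduced. Following 24 h treatment, RNA was processed to labelled, digested cDNA fragments read by capillary electrophoresis; fitting was bidirectional versus DMSO.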

A short description of test [14]: BSK_3C_uPAR: BioMAP Diversity Plus: 3C Assay for Urokinase-type plasminogen activator receptor (uPAR) Biomarker Activity (AID 2282998). The note with it: BioMAP 3C HUVEC, uPAR biomarker ELISA; actives raise or lower the signal. In a few lines:
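Endothelial primary cells of human umbilical vein origin received test chemical; 24 h later uPAR was assayed by ELISA. Fitting was bidirectional, DMSO as negative control.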
In general terms: ELISA stands for enzyme-linked immunosorbent assay.

Test [15] is described as follows: BSK_3C_VCAM1: BioMAP Diversity Plus: 3C Assay for Vascular cell adhesion molecule 1 (VCAM1) Biomarker Activity (AID 2282999). The note with it: BioMAP 3C HUVEC, VCAM1 ELISA, cytokine-stimulated; actives raise or lower the signal. In a few lines:
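Activity fitted in both directions relative to DMSO, with ELISA measurement of the surface marker on primary HUVEC (3C) at 24 h post-treatment; parallel SRB staining (0.1% SRB, TCA-fixed, 560 nm) flagged overt cytotoxicity.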

A short description of test [16]: BSK_4H_Eotaxin3: BioMAP Diversity Plus: 4H Assay for Eotaxin 3 Biomarker Activity (AID 2283000).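 As to outcome: CCL26 protein level quantified by ELISA in parallel with SRB cytotoxicity check.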 Particulars: primary human endothelial cells (HUVEC); actives raise or lower the signal. In outline:
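HUVEC, 24 h post-dose, ELISA for Eotaxin-3/CCL26. Gain or loss of signal fitted bidirectionally vs DMSO baseline.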

For test [17], the target named is Oxysterols receptor LXR-alpha (Homo sapiens) (UniProt Q13133). As to the kind of experiment: ATG_LXRa_TRANS: Attagene TRANS-FACTORIAL HepG2 Assay for human Liver X Receptor alpha (LXRa) (AID 2282980; active = hit-call score of the fitted dose curve at least 0.9, where 1 is the maximum). Particulars: HepG2 Attagene TRANS reporter, LXRa transactivation. In outline:
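HepG2 cells were transiently transfected with multiplexed reporter units driven by chimeric LXRa–GAL4 fusion proteins, then dosed for 24 h. Reporter mRNA was quantified by RT-PCR, fluorescent labelling and capillary electrophoresis; gain of signal fitted against DMSO baseline.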

In test [18] the target is Glucocorticoid receptor (Homo sapiens) (UniProt P04150). As to the kind of experiment: ATG_GR_TRANS: Attagene TRANS-FACTORIAL HepG2 Assay for human Glucocorticoid Receptor (GR) (AID 2282978; active = hit-call score of the fitted dose curve at least 0.9, where 1 is the maximum;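 also: activators score as hits since higher reporter transcript over DMSO is fitted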). Particulars: HepG2 Attagene TRANS GR reporter, mRNA transcription. In a few lines: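 Readout is reporter transcript from a chimeric GR-Gal4 acting on GAL4-UAS in transfected human HepG2 liver cells after 24 h exposure, quantified by RT-PCR and capillary electrophoresis. Activation fitted upward against DMSO.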
Glucocorticoid receptor (Homo sapiens), sequence (P04150 whole entry, looked up, the tested form may be a part): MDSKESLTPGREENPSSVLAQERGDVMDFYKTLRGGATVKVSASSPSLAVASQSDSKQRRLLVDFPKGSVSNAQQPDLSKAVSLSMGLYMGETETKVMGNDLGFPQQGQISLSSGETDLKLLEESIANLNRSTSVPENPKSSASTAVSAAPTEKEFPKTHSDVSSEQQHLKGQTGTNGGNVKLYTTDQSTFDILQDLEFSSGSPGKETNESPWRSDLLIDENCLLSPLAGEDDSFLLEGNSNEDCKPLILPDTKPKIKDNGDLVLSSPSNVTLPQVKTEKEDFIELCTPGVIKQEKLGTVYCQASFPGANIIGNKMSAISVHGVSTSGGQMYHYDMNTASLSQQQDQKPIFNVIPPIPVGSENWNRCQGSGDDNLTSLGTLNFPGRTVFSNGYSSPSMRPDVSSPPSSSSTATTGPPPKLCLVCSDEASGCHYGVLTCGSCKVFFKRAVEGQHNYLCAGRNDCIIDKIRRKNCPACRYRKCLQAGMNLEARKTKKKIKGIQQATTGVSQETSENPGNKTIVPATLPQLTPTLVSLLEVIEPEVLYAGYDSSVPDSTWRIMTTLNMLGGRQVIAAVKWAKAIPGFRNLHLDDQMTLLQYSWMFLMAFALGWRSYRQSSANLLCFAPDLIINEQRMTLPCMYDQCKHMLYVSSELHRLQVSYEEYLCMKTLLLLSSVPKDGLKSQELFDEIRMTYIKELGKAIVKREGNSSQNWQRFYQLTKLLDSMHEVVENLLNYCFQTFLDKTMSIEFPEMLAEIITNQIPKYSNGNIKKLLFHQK

Test [19] can be described thus: BSK_3C_TissueFactor: BioMAP Diversity Plus: 3C Assay for Tissue Factor Biomarker Activity (AID 2282997). The note with it: BioMAP 3C HUVEC, tissue factor biomarker readout; actives raise or lower the signal. In a few lines:
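Readout: Tissue Factor ELISA. Cells: human primary umbilical vein endothelium. Time: 24 h after dosing. Analysis: bidirectional fit, DMSO baseline.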

Myc proto-oncogene protein (Homo sapiens), sequence (P01106 whole entry, looked up): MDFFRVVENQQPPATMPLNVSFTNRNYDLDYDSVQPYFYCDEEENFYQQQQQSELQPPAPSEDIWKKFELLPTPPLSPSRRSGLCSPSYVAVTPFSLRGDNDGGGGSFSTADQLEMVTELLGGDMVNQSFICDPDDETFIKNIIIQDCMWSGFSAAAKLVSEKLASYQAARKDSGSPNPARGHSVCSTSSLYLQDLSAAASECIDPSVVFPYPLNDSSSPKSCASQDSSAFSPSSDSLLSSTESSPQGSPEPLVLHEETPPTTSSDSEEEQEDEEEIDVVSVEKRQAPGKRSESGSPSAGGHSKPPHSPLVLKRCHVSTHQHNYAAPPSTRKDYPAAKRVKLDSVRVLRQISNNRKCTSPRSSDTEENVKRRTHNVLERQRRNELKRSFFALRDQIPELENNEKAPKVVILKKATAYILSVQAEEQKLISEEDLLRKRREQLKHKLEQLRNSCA
Nuclear respiratory factor 1 (Homo sapiens), sequence (Q16656 whole entry, looked up): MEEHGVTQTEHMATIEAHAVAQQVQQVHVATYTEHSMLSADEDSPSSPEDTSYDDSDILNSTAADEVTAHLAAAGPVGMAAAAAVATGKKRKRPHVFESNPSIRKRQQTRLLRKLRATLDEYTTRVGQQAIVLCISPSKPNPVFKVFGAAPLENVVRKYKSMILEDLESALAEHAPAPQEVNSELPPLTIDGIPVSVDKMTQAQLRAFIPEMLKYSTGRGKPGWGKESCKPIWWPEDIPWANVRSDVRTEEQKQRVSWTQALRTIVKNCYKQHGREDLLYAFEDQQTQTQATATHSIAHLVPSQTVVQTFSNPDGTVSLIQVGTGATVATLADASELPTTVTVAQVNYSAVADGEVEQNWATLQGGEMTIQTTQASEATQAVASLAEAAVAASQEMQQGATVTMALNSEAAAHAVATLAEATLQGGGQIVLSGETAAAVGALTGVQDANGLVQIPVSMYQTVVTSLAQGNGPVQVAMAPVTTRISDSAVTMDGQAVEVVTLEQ
Nuclear receptor subfamily 4 group A member 2 (Homo sapiens), sequence (P43354 whole entry, looked up, the tested form may be a part): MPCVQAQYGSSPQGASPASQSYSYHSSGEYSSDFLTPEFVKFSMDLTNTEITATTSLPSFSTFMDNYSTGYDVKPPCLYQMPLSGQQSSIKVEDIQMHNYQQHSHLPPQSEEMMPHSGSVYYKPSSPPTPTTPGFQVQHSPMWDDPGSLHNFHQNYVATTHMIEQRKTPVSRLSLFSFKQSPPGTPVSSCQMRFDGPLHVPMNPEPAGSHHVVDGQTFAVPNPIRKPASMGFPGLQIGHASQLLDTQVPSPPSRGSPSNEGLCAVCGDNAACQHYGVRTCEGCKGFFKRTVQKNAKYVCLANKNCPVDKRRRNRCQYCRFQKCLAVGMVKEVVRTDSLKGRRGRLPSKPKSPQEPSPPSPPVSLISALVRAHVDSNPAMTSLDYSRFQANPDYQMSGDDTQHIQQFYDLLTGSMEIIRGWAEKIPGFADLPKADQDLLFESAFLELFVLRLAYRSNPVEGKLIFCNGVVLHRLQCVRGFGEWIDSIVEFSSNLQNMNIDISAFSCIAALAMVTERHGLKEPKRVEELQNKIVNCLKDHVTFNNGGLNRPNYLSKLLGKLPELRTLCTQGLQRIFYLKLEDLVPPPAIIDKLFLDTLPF
Cellular tumor antigen p53 (Homo sapiens), sequence (P04637 whole entry, looked up, the tested form may be a part): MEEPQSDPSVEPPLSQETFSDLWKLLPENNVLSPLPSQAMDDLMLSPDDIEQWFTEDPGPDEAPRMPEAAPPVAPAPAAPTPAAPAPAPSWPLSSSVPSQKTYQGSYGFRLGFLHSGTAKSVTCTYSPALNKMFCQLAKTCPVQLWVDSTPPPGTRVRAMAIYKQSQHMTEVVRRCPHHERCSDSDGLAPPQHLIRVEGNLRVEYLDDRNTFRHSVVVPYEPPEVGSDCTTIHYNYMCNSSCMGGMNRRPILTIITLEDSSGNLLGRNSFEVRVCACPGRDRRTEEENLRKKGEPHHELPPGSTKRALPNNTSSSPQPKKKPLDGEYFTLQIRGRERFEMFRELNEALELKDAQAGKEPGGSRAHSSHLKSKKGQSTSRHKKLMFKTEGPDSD
Hepatocyte nuclear factor 4-alpha (Homo sapiens), sequence (P41235 whole entry, looked up, the tested form may be a part): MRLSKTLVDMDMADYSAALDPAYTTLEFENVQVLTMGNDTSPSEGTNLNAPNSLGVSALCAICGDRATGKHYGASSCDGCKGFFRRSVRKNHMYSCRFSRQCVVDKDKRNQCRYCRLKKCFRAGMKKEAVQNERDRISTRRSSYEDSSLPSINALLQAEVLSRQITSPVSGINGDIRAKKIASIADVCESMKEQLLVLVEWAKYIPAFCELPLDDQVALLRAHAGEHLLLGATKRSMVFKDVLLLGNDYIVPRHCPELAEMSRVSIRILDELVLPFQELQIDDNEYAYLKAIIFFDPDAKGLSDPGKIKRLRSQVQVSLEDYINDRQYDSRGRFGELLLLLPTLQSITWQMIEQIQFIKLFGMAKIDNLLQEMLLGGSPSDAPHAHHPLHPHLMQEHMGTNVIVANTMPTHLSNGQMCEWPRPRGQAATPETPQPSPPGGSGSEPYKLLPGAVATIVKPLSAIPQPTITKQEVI
Oxysterols receptor LXR-alpha (Homo sapiens), sequence (Q13133 whole entry, looked up, the tested form may be a part): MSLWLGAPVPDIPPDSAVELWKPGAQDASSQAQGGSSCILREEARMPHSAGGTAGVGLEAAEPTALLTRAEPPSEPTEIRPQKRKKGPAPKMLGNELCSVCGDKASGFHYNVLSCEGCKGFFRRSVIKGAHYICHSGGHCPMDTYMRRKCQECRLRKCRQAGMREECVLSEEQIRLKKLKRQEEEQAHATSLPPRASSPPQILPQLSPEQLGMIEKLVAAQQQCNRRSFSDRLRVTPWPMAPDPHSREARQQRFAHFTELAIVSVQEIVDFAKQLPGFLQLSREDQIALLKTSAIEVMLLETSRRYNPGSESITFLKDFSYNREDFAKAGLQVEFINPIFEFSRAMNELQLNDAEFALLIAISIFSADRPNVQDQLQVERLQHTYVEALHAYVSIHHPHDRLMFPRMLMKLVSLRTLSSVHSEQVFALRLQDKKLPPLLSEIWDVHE
Transcriptional activator Myb (Homo sapiens), sequence (P10242 whole entry, looked up): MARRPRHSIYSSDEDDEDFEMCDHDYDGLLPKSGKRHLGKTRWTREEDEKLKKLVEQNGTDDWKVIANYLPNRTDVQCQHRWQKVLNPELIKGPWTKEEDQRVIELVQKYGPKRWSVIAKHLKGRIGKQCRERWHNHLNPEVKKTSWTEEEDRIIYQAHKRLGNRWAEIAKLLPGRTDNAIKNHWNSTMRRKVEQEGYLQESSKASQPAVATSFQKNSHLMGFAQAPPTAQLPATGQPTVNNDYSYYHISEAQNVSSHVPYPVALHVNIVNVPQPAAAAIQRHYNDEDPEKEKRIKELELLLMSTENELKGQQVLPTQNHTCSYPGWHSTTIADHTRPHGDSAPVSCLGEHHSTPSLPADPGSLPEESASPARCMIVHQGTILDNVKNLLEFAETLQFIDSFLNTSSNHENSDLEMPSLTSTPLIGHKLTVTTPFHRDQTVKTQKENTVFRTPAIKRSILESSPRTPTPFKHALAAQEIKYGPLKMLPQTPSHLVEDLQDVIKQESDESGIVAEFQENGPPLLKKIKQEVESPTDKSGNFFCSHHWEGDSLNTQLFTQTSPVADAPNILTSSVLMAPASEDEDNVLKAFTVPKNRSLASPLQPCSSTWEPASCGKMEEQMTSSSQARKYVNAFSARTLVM
Bile acid receptor (Homo sapiens), sequence (Q96RI1 whole entry, looked up, the tested form may be a part): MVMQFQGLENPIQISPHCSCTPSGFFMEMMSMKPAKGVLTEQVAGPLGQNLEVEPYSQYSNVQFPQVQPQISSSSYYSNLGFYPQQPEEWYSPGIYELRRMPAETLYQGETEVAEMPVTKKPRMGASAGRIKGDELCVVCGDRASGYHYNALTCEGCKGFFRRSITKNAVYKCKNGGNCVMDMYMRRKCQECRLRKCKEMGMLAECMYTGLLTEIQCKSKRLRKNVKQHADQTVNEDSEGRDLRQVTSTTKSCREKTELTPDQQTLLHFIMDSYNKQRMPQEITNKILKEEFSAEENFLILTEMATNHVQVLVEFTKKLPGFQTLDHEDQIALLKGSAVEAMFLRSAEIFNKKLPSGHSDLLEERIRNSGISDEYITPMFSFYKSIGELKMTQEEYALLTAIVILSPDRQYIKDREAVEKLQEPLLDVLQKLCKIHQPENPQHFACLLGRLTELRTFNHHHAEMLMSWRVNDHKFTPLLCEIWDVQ

With `O=C(O)CF`, the molecule was classed as inactive in test [1], in test [2], in test [3], in test [4], in test [5] and in test [6]. The result in test [7], in [8], in test [9] and in [10] was inactive.
On to `CC(=O)CCc1ccc2c(c1)OCO2`, for which the call in [11], in test [2], in test [3], in test [4], in test [5] and in test [6] was inactive. Besides, the outcome in [7], in [8], in test [12], in test [9], in [10] and in test [13] was inactive.
What is called AC50 is the midpoint of the concentration-response curve, whichever way the signal moves. In the case of `Nc1ccc2ccccc2c1`, the molecule was classed as inactive in [2], in [3], in test [5], in test [6], in test [7] and in test [8]. Further, the result in test [9], in test [10], in test [13], in [14] and in test [15] was inactive. Besides, the AC50 in test [16] was 9.1 µM (active).
Turning to `CCOP(=S)(S)OCC`, the molecule was classed as inactive in test [11], in test [17], in [2], in test [3], in [4] and in test [5]. Also, the call in test [6], in test [7], in test [8], in test [10], in test [13] and in test [14] was inactive. The result in test [15] and in test [16] was inactive. Further, the AC50 in [9] was 67.4 µM (active).
As to `c1ccc(OP(Oc2ccccc2)Oc2ccccc2)cc1`, the call in test [18], in test [3], in test [5], in test [6], in test [7] and in [8] was inactive. Also, the result in [12], in test [9], in test [10], in test [13], in [19] and in [14] was inactive. Also, the outcome in [15] and in [16] was inactive.
In the case of `CC(C)CBr`, the call in [11], in test [17], in test [2], in [3], in test [5] and in test [6] was inactive. In addition, the molecule was called inactive in test [7], in test [8], in test [12], in [9], in test [10] and in test [13].
`O=C(O)C(F)(F)C(F)(F)C(=O)O`: the result in test [11], in test [17], in [1], in test [2], in test [4] and in test [5] was inactive. Besides, the molecule was classed as inactive in test [6], in test [7], in [8], in test [12], in test [9] and in test [10]. The outcome in test [13], in [14], in [15] and in test [16] was inactive.
As for `CSC(C)(C)C=NO`, the molecule was classed as inactive in [2], in test [4], in [5], in [6], in [7] and in [8]. Also, the molecule was classed as inactive in test [9], in test [10], in test [19], in test [14], in test [15] and in [16].
In the case of `O=[N+]([O-])c1ccc(Cl)c(Cl)c1`, the molecule was classed as inactive in [11], in test [2], in test [5], in test [6], in [7] and in [8]. Moreover, the result in test [12], in [10], in test [14] and in [15] was inactive. In [9], the concentration at half-maximal activity (AC50) is 100 µM (active).
For `c1nc[nH]n1`, the molecule was classed as inactive in [2], in [3], in [4], in test [5], in [6] and in test [7]. Further, the outcome in test [8], in [12], in test [9], in [10], in [13] and in [14] was inactive. For the same molecule, the outcome in test [15] and in test [16] was inactive.
